Source: PubChem BioAssay
An excerpt weighted towards active compounds, which were near 5.8% of everything screened.
MCF10A rereplic = inducers of DNA re-replication in MCF 10A breast cells; MCF 10A DNA re-replication, Hoechst nuclear intensity, 48 h; Potency, µM (highest dose often 46.1 µM), inactives show at the top dose activity, positive = re-replication, actives largely listed as activators; 350,000 tested, 2.9% active; AID 624296; further: % of control where 0% means no effect; nearly all actives have a fitted effect of over 50% in size
PINK1 expr mod = modulators of PINK1 expression; PINK1 immunofluorescence, high-content cytometry, 24 h; Potency, µM (series often up to 76.6 µM), without a hit: at the top dose activation (PINK1 increase), actives largely listed as activators; 410,000 tested, 0.2% active; AID 624263; active means well fitted activation curve with a large enough effect; inconclusive means small, poorly fitted or top-dose-only effect; cell line not stated here; further: % of control where 0% means no effect; nearly all actives have a fitted effect of over 65% in size
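Compound titrations (5 concentrations, 24 h) on a stable cell line; DMSO and CCCP controls. Endpoint: fixed-cell PINK1 immunofluorescence with mitochondrial, cell and nuclear markers, scanned by microplate cytometer.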
SW480 rereplic = induces DNA re-replication in SW480 colon adenocarcinoma cells. AID 624297. Potency, µM (titrated, usually from 46.1 µM), for inactives: at the highest dose re-replication activation, hits mostly activators. SW480 DNA re-replication, Hoechst DNA content imaging, 48 h. 340,000 tested, 1.8% active; further: % of control where 0% means no effect; nearly all actives have a fitted effect of over 55% in size
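Treated cells incubate 48 hr (37 C, 5% CO2), are stained 40 min with Hoechst, and nuclear fluorescence is enumerated; a rise in nuclei with high DNA signal marks re-replication.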
KB-V1 MDR tox = KB-V1 MDR subline cytotoxicity | KB-V1 MDR cells viability, CellTiter-Glo, 72 h | Potency, µM (top dose mostly 46.1 µM), most hits filed as cytotoxic | 400,000 tested, 3.4% active; further: on the % scale 0 is the no-effect control and ±100 the full control effect; nearly all actives have a fitted effect of over 60% in size
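Compound-treated KB-V1 multidrug-resistant cells, 72 h, 37 degrees C; viability by CellTiter-Glo. Fitted qHTS curves give the values.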
KB-3-1 cytotox = KB-3-1 parental cell cytotoxicity | KB-3-1 viability, CellTiter-Glo ATP luminescence, 72 h | Potency, µM (doses to about 46.1 µM), most hits filed as cytotoxic | 400,000 tested, 1.4% active | AID 1347075; further: on the % scale 0 is the no-effect control and ±100 the full control effect; nearly all actives have a fitted effect of over 60% in size
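Multi-concentration cytotoxicity screen in KB-3-1 cells grown in DMEM lacking phenol red with 10% FBS. After 72 h at 37 °C with compound, ATP-dependent luminescence was recorded.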
12-LOX inh = ALOX12 (human) lipoxygenase inhibition | P18054 | purified 12hLO, xylenol orange hydroperoxide absorbance | Potency, µM (titrated, usually from 108 µM), for the others: top-dose activity change, negative = inhibition, usual class: inhibitors | 580,000 tested, 1.1% active | AID 1671190; further: on the % scale 0 is the no-effect control and ±100 the full control effect
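Purified human 12hLO at 150 nM in 25 mM Hepes, 0.01% Triton X-100, pH 7.0, preincubated 15 min at room temperature with compound. Reaction started with 40 uM arachidonic acid, 30 min at room temperature. Hydroperoxide measured by Fe-xylenol orange, 573/405 nm absorbance ratio.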
Active calls of the source: *; i = inactive; ? = inconclusive; · = not tested or not shown; ! = not confirmed by another sample; [ ] = remark or other dose. Unless noted, the call rests on the fitted dose curve; in most records, active means well fitted curve in the direction sought with a large enough effect; inconclusive means small, poorly fitted or top-dose-only effect, or another doubt; inactive means no such curve, though single readings can be large; an effect the other way counts as inactive or inconclusive. Potency means the concentration at half of the fitted maximal effect.

SMILES	MCF10A rereplic	PINK1 expr mod	SW480 rereplic	KB-V1 MDR tox	KB-3-1 cytotox	12-LOX inh
O=C(NCc1ccc2c(c1)OCO2)C1CC(c2ccccc2O)=NO1 (centres undefined)	?	·	-3%	i	i	6%
COc1cc(NC(=O)CN2C(=O)CN(C)C2=O)c(C)cc1[N+](=O)[O-]	-7%	0%	-10%	i	i	-2%
COc1ccc(OC)c(C(C)NC(=O)CCc2c(C)c3ccc(OC)cc3oc2=O)c1 (centres undefined)	·	·	·	·	·	3%
COc1ccc(/C=C/C(=O)c2ccc([N+](=O)[O-])o2)cc1	2.3µM*	12%	12µM*	?	18µM*	-23%
Cc1ccc(N(CC(=O)Nc2ccc(S(=O)(=O)N3CCOCC3)cc2)S(C)(=O)=O)cc1C	2%	-4%	3%	23µM*	i	-18%
COCCCNC(=O)Cc1c(C)c2ccc(OC)c(OC)c2oc1=O	·	·	·	·	·	55%
Cc1cc(C)c(NC(=O)c2c(C)nn(-c3ccc(F)cc3)c2-n2cccc2)c(C)c1	·	-1%	·	i	?	4%
CC(C)(C)n1nnnc1C(c1cccs1)N(Cc1ccccc1)Cc1cccnc1 (centres undefined)	5%	2%	-2%[9.22 µM]	?	?	5%
Cc1cc(C(=O)Cn2c(=O)c3c(ncn3CCC(C)C)n(Cc3ccccc3)c2=O)c(C)n1C	·	·	·	·	·	-12%
CCOC(=O)c1c(NC(=S)NNS(=O)(=O)c2ccc(Br)cc2)sc2c1CCCCC2	13%	7%	23%	?	i	32µM*
Clc1ccc(N/N=C/c2ccccc2)cc1Cl	·	·	·	·	·	2.2µM*
c1coc(CN(Cc2ccco2)c2ncnc3c2oc2ccccc23)c1	?	1%	?	16µM*	?	·
Cc1ccc(NC(=O)Cn2c(/C=C/c3ccccc3)nc3ccccc32)cc1C	16µM*	17%[38.3 µM]	?	?	i	0%
COC(=O)c1ccc(C(=O)NC(=S)Nc2nc3c(s2)CC(C)CC3)cc1 (centres undefined)	-6%	2%	3%	?	16µM*	11%
COc1cc2ccccc2cc1C(=O)N1CCCC(C(F)(F)F)C1 (centres undefined)	-4%	-1%	-6%	15µM*	i	1%
CC1CC(C)CN(S(=O)(=O)c2ccc(NC(=O)c3ccc(=O)[nH]c3)cc2)C1 (centres undefined)	5.8µM*	16%	?	i	4.6µM*	9%
COc1ccc(CC(=O)N2Cc3[nH]cnc3C[C@H]2c2nc(-c3ccc4ccccc4c3)no2)cc1	·	·	·	·	·	13%
Cc1ccc(NC(=O)C2SC(=Nc3ccccc3)C(C(=O)Nc3ccc(Cl)cc3)=C2N)cc1 (centres undefined)	21µM*	2%	-8%	i	i	·
CSc1ccc2c(c1)C(N1CCN(C)CC1)Cc1ccccc1S2 (centres undefined)	27µM*	-1%	27µM*!	i	i	?
Cc1ccc(C)c(Oc2ccc(CNC(=O)c3nccnc3N)cn2)c1	·	·	·	·	·	-2%
O=[S+]1([O-])NC2(CCN(CC3CCCCC3)CC2)COc2ccccc21	·	·	·	·	·	3%[6.33 µM]
COC(=O)c1ccc(C)c(NC(=S)NCc2ccc(Cl)cc2)c1	5%	4%	-6%	23µM*	i	-17%
COc1ccc(CCNC(=O)CCN2C(=O)c3cccc4cccc(c34)C2=O)cc1OC	4%	4%	11%	i	i	-4%
CCn1c2c(c(=O)[nH]c1=O)C(c1ccccc1)C1=C(CC(C)(C)CC1=O)N2 (centres undefined)	·	·	·	·	·	54%
CCCc1c(NC(=O)Nc2ccc(F)cc2)cnn1-c1ccc(Cl)cc1	?	?	?	?	9.2µM*	-12%
COc1c2c(c(OC)c3c1c(=O)c1ccccc1n3C)OCO2	11%	-2%	?	?	i	?
CC(C)c1ccc(CNCC2CCCO2)cc1 (centres undefined)	·	·	·	·	·	1%
O=C(CN1CCN(c2ccccc2)CC1)Nc1oc2ccccc2c(=O)c1-c1ccc(F)cc1	·	·	·	·	·	8%
COc1cc(C2CC(=O)Nc3nc(-c4ccccc4)[nH]c(=O)c32)cc(OC)c1OC (centres undefined)	·	·	·	·	·	60%
N=c1c(C(=O)NCCc2ccccc2)cc2c(=O)n3ccccc3nc2n1CCCN1CCOCC1	?	3%	5.2µM*	?	i	-26%
